From PubChem BioAssay (EPA / NIEHS)
Results filed as inconclusive are left out. The source made the active and inactive calls. Rule for the calls, unless noted: active = hit-call score of the fitted dose curve at least 0.9, where 1 is the maximum; inactive = score below 0.9.

Experiments:
[1] = biological target: Bile acid receptor (Homo sapiens) (UniProt Q96RI1); assay: ATG_FXR_TRANS: Attagene TRANS-FACTORIAL HepG2 Assay for Farnesoid X Receptor (FXR) (AID 2282979; active = hit-call score of the fitted dose curve at least 0.9, where 1 is the maximum;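 note: hits raise reporter mRNA above DMSO so AC50 marks FXR activation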); conditions: HepG2 Attagene TRANS FXR-GAL4 reporter transcription
Summary of the method: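 Reporter transcripts from transfected HepG2 cells were measured 24 h after dosing, using RT-PCR with capillary electrophoresis of 6-FAM-labelled fragments. The read-out reflects activity of exogenous FXR-Gal4 chimera on GAL4-UAS units, with induction relative to DMSO.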

[2] = biological target: Oxysterols receptor LXR-alpha (Homo sapiens) (UniProt Q13133); assay: ATG_LXRa_TRANS: Attagene TRANS-FACTORIAL HepG2 Assay for human Liver X Receptor alpha (LXRa) (AID 2282980; active = hit-call score of the fitted dose curve at least 0.9, where 1 is the maximum); conditions: HepG2 Attagene TRANS reporter, LXRa transactivation
Summary of the method: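 Chemical-induced reporter mRNA measured by RT-PCR with fluorescent labelling and capillary electrophoresis after 24 h dosing of transiently transfected HepG2 cells expressing exogenous NR-Gal4 chimeras; increases scored against DMSO baseline.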

[3] = biological target: Oxysterols receptor LXR-beta (Homo sapiens) (UniProt P55055); assay: ATG_LXRb_TRANS: Attagene TRANS-FACTORIAL HepG2 Assay for human Liver X Receptor beta (LXRb) (AID 2282981; active = hit-call score of the fitted dose curve at least 0.9, where 1 is the maximum); conditions: HepG2 Attagene TRANS GAL4-LXRb reporter, mRNA
Summary of the method: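 HepG2 cells transiently transfected with multiple reporter transcription units carrying chimeric NR-Gal4 proteins acting on GAL4-UAS reporters; compound exposure 24 h. Reporter mRNA quantified by RT-PCR, 6-FAM labelling, HpaI digestion and capillary electrophoresis; gain of signal versus DMSO.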

[4] = biological target: Hepatocyte nuclear factor 4-alpha (Homo sapiens) (UniProt P41235); assay: ATG_HNF4a_TRANS: Attagene TRANS-FACTORIAL HepG2 Assay for human Hepatocyte Nuclear Factor 4 alpha (HNF4a) (AID 2282982; active = hit-call score of the fitted dose curve at least 0.9, where 1 is the maximum); conditions: HepG2 HNF4a transactivation reporter, mRNA readout
Summary of the method: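 HepG2 cells transiently transfected with multiplexed GAL4-UAS reporter units responsive to chimeric NR-GAL4 proteins; compound exposure 24 h. Reporter mRNA quantified by RT-PCR, 6-FAM labelling, HpaI digestion and capillary electrophoresis; gain of signal versus DMSO baseline.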

[5] = ATG_M_32_TRANS: Attagene TRANS-FACTORIAL HepG2 Assay for M32 Transcription Factor (Internal Marker) (AID 2282984; active = hit-call score of the fitted dose curve at least 0.9, where 1 is the maximum;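 note: transcript level of a background control reporter unit measured by RT-PCR and capillary electrophoresis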); conditions: HepG2 Attagene TRANS M32 internal marker reporter
Summary of the method: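 HepG2 cells transiently transfected with multiple GAL4-UAS reporter transcription units, dosed for 24 hours; reporter mRNA quantified by RT-PCR, 6-FAM primer extension, HpaI digestion and capillary electrophoresis. Gain-of-signal fitted versus DMSO baseline; internal background-control marker.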

[6] = biological target: Transcriptional activator Myb (Homo sapiens) (UniProt P10242); assay: ATG_Myb_CIS: Attagene CIS-FACTORIAL HepG2 Assay for human Myeloblastosis (Myb) Proto-Oncogene Transcription Factor (AID 2282986); conditions: HepG2 Attagene CIS-FACTORIAL Myb reporter transcription; actives raise or lower the signal
Summary of the method: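 Multiplexed cis-reporter system in HepG2: transient transfection, 24 h treatment, mRNA readout by RT-PCR and capillary electrophoresis. Both increases and decreases are scored versus DMSO negative control.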

[7] = ATG_NFI_CIS: Attagene CIS-FACTORIAL HepG2 Assay for human Nuclear Factor I (NFI) (AID 2282989); conditions: HepG2 cis-regulatory reporter, NFI response element transcription; actives raise or lower the signal
Summary of the method: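 Reporter transcription driven by endogenous transcription factors in HepG2 cells; 24 h treatment. Quantitation by labelled RT-PCR fragments on capillary electrophoresis, gain- or loss-of-signal relative to DMSO.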

[8] = biological target: Myc proto-oncogene protein (Homo sapiens) (UniProt P01106); assay: ATG_Myc_CIS: Attagene CIS-FACTORIAL HepG2 Assay for human Myelocytomatosis (Myc) Proto-Oncogene Transcription Factor (AID 2282990); conditions: HepG2, Attagene cis-reporter transcription factor activity; actives raise or lower the signal
Summary of the method: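 HepG2 cells transiently transfected with multiple cis-promoter-driven reporter transcription units, so endogenous TF activity is read. After 24 h compound exposure, reporter mRNA was quantified by RT-PCR, 6-FAM labelling, HpaI digestion and capillary electrophoresis; bidirectional fit versus DMSO.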

[9] = ATG_NRF2_ARE_CIS: Attagene CIS-FACTORIAL HepG2 Assay for human Nuclear Factor Erythroid 2 Related Factor 2 (NFR2) response to Antioxidant Response Elements (ARE) (AID 2282992); conditions: HepG2 Attagene ARE/NRF2 reporter, transcription factor activity; actives raise or lower the signal;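 for AC50: reporter mRNA level measured by RT-PCR and capillary electrophoresis fluorescence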
Summary of the method: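 Transient MRTU transfection of HepG2; 24 h compound exposure; TriZol RNA, RT with oligo(dT), PCR, 6-FAM primer extension, HpaI cut, CE. Bidirectional fit vs DMSO.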

[10] = ATG_Oct_MLP_CIS: Attagene CIS-FACTORIAL HepG2 Assay for human Octamer-Binding Transcription Factor (Oct) (AID 2282993); conditions: HepG2 Attagene cis-factorial Oct reporter, mRNA; actives raise or lower the signal
Summary of the method: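 Transfected HepG2 cells, 24 h treatment. Reporter mRNA quantified by RT-PCR–capillary electrophoresis; bidirectional fitting against DMSO.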

[11] = BSK_3C_TissueFactor: BioMAP Diversity Plus: 3C Assay for Tissue Factor Biomarker Activity (AID 2282997); conditions: BioMAP 3C HUVEC, tissue factor biomarker readout; actives raise or lower the signal
Summary of the method: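 Dosing of human umbilical vein endothelial cells preceded a 24 h incubation. Tissue Factor was then read by ELISA, with increases and decreases both scored relative to DMSO controls.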

[12] = BSK_3C_uPAR: BioMAP Diversity Plus: 3C Assay for Urokinase-type plasminogen activator receptor (uPAR) Biomarker Activity (AID 2282998); conditions: BioMAP 3C HUVEC, uPAR biomarker ELISA; actives raise or lower the signal
Summary of the method: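 Readout: ELISA for surface uPAR. System: human umbilical vein endothelial primary cells, 24 h after chemical exposure. Analysis: bidirectional fit, DMSO baseline.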

[13] = BSK_3C_VCAM1: BioMAP Diversity Plus: 3C Assay for Vascular cell adhesion molecule 1 (VCAM1) Biomarker Activity (AID 2282999); conditions: BioMAP 3C HUVEC, VCAM1 ELISA, cytokine-stimulated; actives raise or lower the signal
Summary of the method: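 Human umbilical vein endothelial cells were dosed with compound for 24 h, after which cell-surface VCAM-1 was quantified by ELISA. Bidirectional curve fitting used DMSO as negative control and activity baseline.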

[14] = biological target: Glucocorticoid receptor (Homo sapiens) (UniProt P04150); assay: ATG_GR_TRANS: Attagene TRANS-FACTORIAL HepG2 Assay for human Glucocorticoid Receptor (GR) (AID 2282978; active = hit-call score of the fitted dose curve at least 0.9, where 1 is the maximum;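 note: activators score as hits since higher reporter transcript over DMSO is fitted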); conditions: HepG2 Attagene TRANS GR reporter, mRNA transcription
Summary of the method: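 HepG2 transient transfection, multiple reporter units, GAL4-UAS under NR-GAL4 chimera control. 24 h treatment. Reporter mRNA by RT-PCR/CE fluorescence, DMSO as negative control.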

[15] = ATG_M_06_TRANS: Attagene TRANS-FACTORIAL HepG2 Assay for M06 Transcription Factor (Internal Marker) (AID 2282983; active = hit-call score of the fitted dose curve at least 0.9, where 1 is the maximum;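 note: reporter transcript level by RT-PCR then capillary electrophoresis fluorescence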); conditions: HepG2 Attagene TRANS M06 internal marker reporter
Summary of the method: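 Cells: HepG2, transient multi-reporter transfection. Exposure: 24 h. Detection: RT-PCR, 6-FAM labelling, HpaI digestion (2 h, 37 °C), capillary electrophoresis. Baseline: DMSO.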

[16] = ATG_NF_kB_CIS: Attagene CIS-FACTORIAL HepG2 Assay for human Nuclear Factor Kappa B (NF-kB) (AID 2282991); conditions: HepG2 Attagene cis-factorial NF-kB reporter mRNA; actives raise or lower the signal
Summary of the method: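 After 24 h compound incubation, transfected HepG2 cells yield total RNA; reporter cDNA is PCR-amplified, end-labelled with 6-FAM, HpaI-digested and analysed on a genetic analyser. Endogenous factor activity, DMSO-referenced bidirectional fit.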

[17] = biological target: Cellular tumor antigen p53 (Homo sapiens) (UniProt P04637); assay: ATG_p53_CIS: Attagene CIS-FACTORIAL HepG2 Assay for human p53 Transcription Factor (AID 2282994); conditions: HepG2 p53 cis-element reporter, Attagene mRNA; actives raise or lower the signal
Summary of the method: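 HepG2, transient MRTU transfection (cis promoter elements, endogenous TFs); 24 h dosing; RNA isolation, RT-PCR, 6-FAM primer extension, HpaI digest, CE fluorescence; bidirectional fit vs DMSO.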

[18] = biological target: Nuclear receptor subfamily 4 group A member 2 (Homo sapiens) (UniProt P43354); assay: ATG_NURR1_TRANS: Attagene TRANS-FACTORIAL HepG2 Assay for human Nuclear Receptor Related Protein 1 (NURR1) (AID 2282985; active = hit-call score of the fitted dose curve at least 0.9, where 1 is the maximum); conditions: HepG2 Attagene TRANS reporter, mRNA readout
Summary of the method: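 HepG2 cells transiently transfected with GAL4-UAS reporter units and chimeric NR-Gal4 constructs; chemical exposure 24 h. Reporter mRNA quantified by RT-PCR, fluorescent labelling and capillary electrophoresis; gain of signal fitted relative to DMSO baseline.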

[19] = biological target: Nuclear respiratory factor 1 (Homo sapiens) (UniProt Q16656); assay: ATG_NRF1_CIS: Attagene CIS-FACTORIAL HepG2 Assay for human Nuclear Respiratory Factor 1 (NRF1) Orphan Gene (AID 2282987); conditions: HepG2 NRF1 cis-element reporter, Attagene multiplex; actives raise or lower the signal
Summary of the method: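 Endogenous factor activity was captured via cis-element-driven reporter transcripts in HepG2 cells. Following 24 h chemical treatment, transcripts were quantified by RT-PCR and capillary electrophoresis.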

Measured: AC50

Sequence of Nuclear receptor subfamily 4 group A member 2 (Homo sapiens) (P43354 whole entry, looked up, the tested form may be a part): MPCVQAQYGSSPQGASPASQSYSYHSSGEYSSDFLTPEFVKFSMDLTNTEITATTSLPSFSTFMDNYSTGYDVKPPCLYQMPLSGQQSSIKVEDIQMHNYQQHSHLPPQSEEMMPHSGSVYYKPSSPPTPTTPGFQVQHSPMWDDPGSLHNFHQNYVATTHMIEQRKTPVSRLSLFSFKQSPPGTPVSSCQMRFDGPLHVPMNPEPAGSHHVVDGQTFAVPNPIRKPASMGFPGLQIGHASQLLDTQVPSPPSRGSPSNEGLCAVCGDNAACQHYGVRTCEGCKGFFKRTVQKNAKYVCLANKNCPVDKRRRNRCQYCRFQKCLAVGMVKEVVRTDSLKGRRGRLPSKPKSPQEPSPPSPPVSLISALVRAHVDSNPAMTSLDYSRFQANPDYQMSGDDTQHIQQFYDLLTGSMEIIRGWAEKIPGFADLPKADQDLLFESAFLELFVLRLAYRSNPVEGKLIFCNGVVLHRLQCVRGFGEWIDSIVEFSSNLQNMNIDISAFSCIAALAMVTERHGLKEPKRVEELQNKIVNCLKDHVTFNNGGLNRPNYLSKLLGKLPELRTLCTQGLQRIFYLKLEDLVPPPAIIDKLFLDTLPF
Sequence of Cellular tumor antigen p53 (Homo sapiens) (P04637 whole entry, looked up): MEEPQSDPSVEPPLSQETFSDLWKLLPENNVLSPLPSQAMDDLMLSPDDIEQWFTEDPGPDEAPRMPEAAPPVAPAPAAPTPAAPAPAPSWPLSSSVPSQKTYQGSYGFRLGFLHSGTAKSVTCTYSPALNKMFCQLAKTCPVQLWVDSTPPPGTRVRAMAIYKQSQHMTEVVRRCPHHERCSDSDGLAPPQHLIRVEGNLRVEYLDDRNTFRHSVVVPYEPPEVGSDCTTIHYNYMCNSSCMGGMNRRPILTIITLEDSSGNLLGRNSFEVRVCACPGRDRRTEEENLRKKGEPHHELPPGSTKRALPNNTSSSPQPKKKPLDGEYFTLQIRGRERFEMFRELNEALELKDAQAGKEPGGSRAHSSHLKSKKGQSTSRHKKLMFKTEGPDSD
Sequence of Glucocorticoid receptor (Homo sapiens) (P04150 whole entry, looked up, the tested form may be a part): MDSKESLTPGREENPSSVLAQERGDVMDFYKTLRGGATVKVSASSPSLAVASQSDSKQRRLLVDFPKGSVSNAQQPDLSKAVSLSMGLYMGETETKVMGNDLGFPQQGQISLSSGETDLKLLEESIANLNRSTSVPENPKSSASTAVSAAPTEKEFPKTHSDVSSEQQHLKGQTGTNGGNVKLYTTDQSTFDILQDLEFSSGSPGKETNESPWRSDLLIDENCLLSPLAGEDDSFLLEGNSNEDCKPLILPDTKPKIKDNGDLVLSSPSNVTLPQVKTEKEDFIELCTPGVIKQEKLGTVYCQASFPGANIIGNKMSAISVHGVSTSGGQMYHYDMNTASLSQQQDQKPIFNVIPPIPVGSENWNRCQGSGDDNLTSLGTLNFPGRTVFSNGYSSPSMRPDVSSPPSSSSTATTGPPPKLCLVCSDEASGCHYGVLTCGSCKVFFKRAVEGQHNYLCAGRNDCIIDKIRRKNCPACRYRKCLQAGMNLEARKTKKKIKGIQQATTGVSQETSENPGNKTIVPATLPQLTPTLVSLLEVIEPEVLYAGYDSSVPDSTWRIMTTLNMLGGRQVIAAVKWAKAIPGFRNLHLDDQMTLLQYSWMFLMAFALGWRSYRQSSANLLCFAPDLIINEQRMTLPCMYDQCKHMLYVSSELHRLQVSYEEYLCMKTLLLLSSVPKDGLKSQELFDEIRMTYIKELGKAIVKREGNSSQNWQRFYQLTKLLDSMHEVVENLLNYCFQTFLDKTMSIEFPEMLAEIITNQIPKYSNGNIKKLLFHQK
Sequence of Hepatocyte nuclear factor 4-alpha (Homo sapiens) (P41235 whole entry, looked up, the tested form may be a part): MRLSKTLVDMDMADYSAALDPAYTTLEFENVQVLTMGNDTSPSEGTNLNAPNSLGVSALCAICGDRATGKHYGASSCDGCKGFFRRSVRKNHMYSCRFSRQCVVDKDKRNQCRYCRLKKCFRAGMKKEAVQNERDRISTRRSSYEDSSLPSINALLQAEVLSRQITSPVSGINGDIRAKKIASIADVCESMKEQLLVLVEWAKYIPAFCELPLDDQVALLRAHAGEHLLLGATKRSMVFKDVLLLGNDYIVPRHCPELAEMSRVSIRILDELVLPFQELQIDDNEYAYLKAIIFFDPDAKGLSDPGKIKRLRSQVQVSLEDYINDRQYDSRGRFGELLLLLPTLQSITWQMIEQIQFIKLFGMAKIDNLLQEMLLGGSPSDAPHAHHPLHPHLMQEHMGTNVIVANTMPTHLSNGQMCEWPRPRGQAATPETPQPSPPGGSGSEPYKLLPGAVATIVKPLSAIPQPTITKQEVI
Sequence of Bile acid receptor (Homo sapiens) (Q96RI1 whole entry, looked up, the tested form may be a part): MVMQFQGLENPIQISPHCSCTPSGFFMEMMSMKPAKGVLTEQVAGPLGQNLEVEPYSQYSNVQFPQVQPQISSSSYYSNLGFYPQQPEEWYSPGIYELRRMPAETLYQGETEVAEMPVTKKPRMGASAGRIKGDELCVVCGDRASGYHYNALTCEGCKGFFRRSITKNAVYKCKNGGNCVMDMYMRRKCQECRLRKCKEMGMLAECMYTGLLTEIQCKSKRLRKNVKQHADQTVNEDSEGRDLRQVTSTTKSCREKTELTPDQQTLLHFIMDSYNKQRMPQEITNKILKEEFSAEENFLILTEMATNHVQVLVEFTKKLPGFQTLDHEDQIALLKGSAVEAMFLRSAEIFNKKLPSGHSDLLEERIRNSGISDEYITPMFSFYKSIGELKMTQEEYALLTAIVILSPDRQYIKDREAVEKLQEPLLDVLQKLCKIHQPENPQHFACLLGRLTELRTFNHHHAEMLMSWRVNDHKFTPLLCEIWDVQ
Sequence of Oxysterols receptor LXR-alpha (Homo sapiens) (Q13133 whole entry, looked up, the tested form may be a part): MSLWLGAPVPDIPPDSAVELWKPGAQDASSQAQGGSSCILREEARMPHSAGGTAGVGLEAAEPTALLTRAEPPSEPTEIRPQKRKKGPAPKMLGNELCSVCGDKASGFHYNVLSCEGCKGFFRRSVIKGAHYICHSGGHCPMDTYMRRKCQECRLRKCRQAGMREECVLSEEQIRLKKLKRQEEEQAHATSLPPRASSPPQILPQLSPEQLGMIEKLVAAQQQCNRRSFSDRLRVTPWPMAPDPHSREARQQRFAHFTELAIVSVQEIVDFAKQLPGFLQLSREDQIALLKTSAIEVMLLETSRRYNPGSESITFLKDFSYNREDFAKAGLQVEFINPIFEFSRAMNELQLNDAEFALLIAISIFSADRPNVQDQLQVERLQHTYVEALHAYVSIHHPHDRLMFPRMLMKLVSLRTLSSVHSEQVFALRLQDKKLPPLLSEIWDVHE
Sequence of Transcriptional activator Myb (Homo sapiens) (P10242 whole entry, looked up): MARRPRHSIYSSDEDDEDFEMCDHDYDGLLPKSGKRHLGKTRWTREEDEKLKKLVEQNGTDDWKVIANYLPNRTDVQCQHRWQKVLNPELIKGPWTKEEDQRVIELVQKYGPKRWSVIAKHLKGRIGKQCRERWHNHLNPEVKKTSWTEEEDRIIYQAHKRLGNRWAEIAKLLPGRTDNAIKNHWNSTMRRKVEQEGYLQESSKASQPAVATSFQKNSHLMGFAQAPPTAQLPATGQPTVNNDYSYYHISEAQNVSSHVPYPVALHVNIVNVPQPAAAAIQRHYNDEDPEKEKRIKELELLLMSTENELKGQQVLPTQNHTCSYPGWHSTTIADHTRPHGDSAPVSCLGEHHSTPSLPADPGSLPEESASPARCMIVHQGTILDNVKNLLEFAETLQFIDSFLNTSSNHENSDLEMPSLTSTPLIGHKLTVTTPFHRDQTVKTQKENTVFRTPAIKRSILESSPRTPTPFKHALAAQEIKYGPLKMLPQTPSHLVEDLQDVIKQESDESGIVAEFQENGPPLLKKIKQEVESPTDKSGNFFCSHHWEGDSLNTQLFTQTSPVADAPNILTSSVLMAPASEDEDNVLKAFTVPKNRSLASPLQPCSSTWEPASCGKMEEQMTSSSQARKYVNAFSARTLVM
Sequence of Oxysterols receptor LXR-beta (Homo sapiens) (P55055 whole entry, looked up, the tested form may be a part): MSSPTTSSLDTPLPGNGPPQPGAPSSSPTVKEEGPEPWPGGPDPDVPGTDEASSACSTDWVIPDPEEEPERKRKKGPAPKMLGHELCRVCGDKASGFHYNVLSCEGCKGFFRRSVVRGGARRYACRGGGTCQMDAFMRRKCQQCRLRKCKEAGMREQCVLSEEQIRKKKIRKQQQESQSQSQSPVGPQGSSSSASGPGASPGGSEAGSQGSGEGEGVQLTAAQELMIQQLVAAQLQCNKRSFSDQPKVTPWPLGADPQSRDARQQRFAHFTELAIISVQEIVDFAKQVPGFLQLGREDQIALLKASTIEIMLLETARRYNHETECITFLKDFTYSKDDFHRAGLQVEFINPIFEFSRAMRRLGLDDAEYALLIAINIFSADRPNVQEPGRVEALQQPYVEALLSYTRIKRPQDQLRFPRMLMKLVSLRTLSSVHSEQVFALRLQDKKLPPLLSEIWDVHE
Sequence of Nuclear respiratory factor 1 (Homo sapiens) (Q16656 whole entry, looked up): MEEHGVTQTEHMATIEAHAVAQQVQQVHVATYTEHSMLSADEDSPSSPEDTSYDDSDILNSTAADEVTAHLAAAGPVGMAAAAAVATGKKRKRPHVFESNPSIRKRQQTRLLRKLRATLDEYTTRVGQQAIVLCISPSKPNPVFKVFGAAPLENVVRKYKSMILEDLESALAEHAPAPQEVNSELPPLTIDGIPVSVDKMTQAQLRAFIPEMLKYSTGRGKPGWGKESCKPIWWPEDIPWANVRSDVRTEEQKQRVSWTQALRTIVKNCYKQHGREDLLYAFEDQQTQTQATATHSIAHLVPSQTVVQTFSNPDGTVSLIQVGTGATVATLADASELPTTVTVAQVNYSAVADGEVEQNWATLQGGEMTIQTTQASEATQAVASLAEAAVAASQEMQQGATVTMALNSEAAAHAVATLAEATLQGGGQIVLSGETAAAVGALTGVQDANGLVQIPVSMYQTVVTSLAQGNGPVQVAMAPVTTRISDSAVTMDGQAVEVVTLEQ

Cc1ncc([C@@H](CCCCCCc2ccc3c(n2)NCCC3)CC(=O)O)cn1
not listed: [14] | [15] | [16] | [17] | [18] | [19]
inactive: all other assays above

NC(=O)N(O)[C@@H]1COc2cc(OCc3ccccc3)ccc21
not listed: [17] | [18] | [19]
inactive: all other assays above

C=CCc1cc(S(=O)(=O)c2ccc(O)c(CC=C)c2)ccc1O
active: [9] 7.04 µM | [11] 32 µM | [12] 12.8 µM | [13] 32 µM
inactive: [14] | [1] | [5] | [6] | [7] | [8] | [16] | [10]

NCC(F)(F)C(F)(F)C(F)(F)C(F)(F)F
not listed: [3] | [18] | [19]
inactive: all other assays above

CCc1cccc(CC)c1N
not listed: [1] | [2] | [3] | [5] | [15] | [16]
inactive: all other assays above

CCCCC(CC)C(=O)OCCOCCOCCOC(=O)C(CC)CCCC (configuration not stated)
not listed: [1] | [2] | [3] | [4] | [5] | [15]
inactive: all other assays above

CCCC(CCC)C(=O)O
not listed: [1] | [2] | [3] | [4] | [15] | [17] | [18] | [19]
inactive: all other assays above

CCCCCCCCN(C)C
not listed: [1] | [2] | [4] | [5] | [15] | [16] | [18] | [19]
inactive: all other assays above

CCc1ccc(O)c(C(C)(C)C)c1
active: [8] 33.4 µM | [9] 27.7 µM | [11] 32.2 µM | [12] 39.3 µM | [13] 34.6 µM
inactive: [14] | [2] | [5] | [6] | [7] | [16] | [10] | [17]

O=C1CN(N=Cc2ccc([N+](=O)[O-])o2)C(=O)N1
inactive: [14] | [15] | [5] | [6] | [8] | [10] | [17] | [11] | [12] | [13]

OCCOCCOCCO
not listed: [1] | [2] | [3] | [4]
inactive: all other assays above

OC(CCl)CCl
not listed: [1] | [2] | [18]
inactive: all other assays above

O=C(O)c1cccc(C(=O)O)c1
not listed: [2] | [15] | [16] | [17] | [18]
inactive: all other assays above

CCCc1ccccc1
not listed: [1] | [2] | [3] | [5] | [15] | [16] | [18]
inactive: all other assays above

C[C@]12C=CC(=O)C=C1CC[C@H]1[C@@H]3C[C@@H](O)[C@](O)(C(=O)CO)[C@@]3(C)C[C@H](O)[C@@]12F
active: [14] 0.0585 µM
not listed: [1] | [3] | [5] | [15] | [16] | [18]
inactive: all other assays above

Cc1ccc(S(=O)(=O)NC(=O)NN2CCCCCC2)cc1
not listed: [1] | [4] | [15] | [17] | [18]
inactive: all other assays above

O=C(O)c1cccc(C[C@@H]2COc3ccc(OCc4nc5cc(F)ccc5s4)cc3[C@@H]2O)c1
active: [16] 100 µM | [9] 32.3 µM | [10] 159 µM
inactive: [14] | [5] | [6] | [7] | [8] | [17] | [11] | [12] | [13]

CC[C@H](C)C(=O)O[C@H]1C[C@H](O)C=C2C=C[C@H](C)[C@H](CC[C@@H](O)C[C@@H](O)CC(=O)O)[C@H]21
not listed: [1] | [2] | [5] | [15] | [17] | [18]
inactive: all other assays above
